Each structure is given as a SMILES string. Compounds without any hit were thinned out: in the full panel of roughly 83,000, 20% have a hit.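 For each line, cells grew in 96-well plates with the test compound present at a single concentration for 48 hours.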 Unmarked numbers belong to inactive results. Activity calls are given as the source filed them. The calls were made as follows: active = growth percent below 10; inactive = the rest.

Among the test systems are SR leukemia; RPMI-8226 leukemia; OVCAR-8 ovarian; OVCAR-5 ovarian; OVCAR-4 ovarian; SK-OV-3 ovarian; IGROV1 ovarian; OVCAR-3 ovarian; NCI/ADR-RES ovarian; T-47D breast; BT-549 breast; MDA-MB-435 melanoma; MCF7 breast; HCT-116 colon; HCC-2998 colon; KM12 colon; MDA-MB-468 breast; HS 578T breast; SW-620 colon.
What all share (test): NCI-60 one-dose screen, 48 h (100 = growth as untreated, 0 = no growth, -100 = all killed)
Common to all, as to details: 10 µM unless noted

For the compound `O=C(/C=C/c1cccc(OCc2ccc(F)cc2)c1)c1nc2ccccc2[nH]1`, the growth is -44% (active) with SR leukemia; -50.4% (active) with RPMI-8226 leukemia; 83.2% in the assay with OVCAR-8 ovarian; 122% with OVCAR-5 ovarian; 62.5% in the assay with OVCAR-4 ovarian; 92.9% with SK-OV-3 ovarian. Further, the growth is 93.5% in the assay on IGROV1 ovarian; 68.2% in the assay on OVCAR-3 ovarian; 72.5% in the assay with NCI/ADR-RES ovarian; 22.1% in the assay with T-47D breast; 16% in the assay on BT-549 breast; 68.8% in the assay with MDA-MB-435 melanoma. The growth in the assay with MCF7 breast is 3.5% (active); with HCT-116 colon, -24.9% (active); with HCC-2998 colon, 26.6%; in the assay with KM12 colon it was 13.6%; in the assay on MDA-MB-468 breast, 8.37% (active).

Turning to `COc1ccc([C@H](C)Nc2nc(Cl)nc3ccccc23)cc1`, the growth in the assay on SR leukemia was 17.9%; with RPMI-8226 leukemia it was 23.6%; in the assay on OVCAR-8 ovarian it was 56.4%; in the assay on OVCAR-5 ovarian, 54.7%; with OVCAR-4 ovarian, 62.9%; in the assay on SK-OV-3 ovarian, 70.5%. Also, the growth in the assay with IGROV1 ovarian was 63.2%; in the assay on OVCAR-3 ovarian, 78.7%; in the assay with T-47D breast, 49.4%; in the assay with BT-549 breast, 60.3%; in the assay with MDA-MB-435 melanoma, 45.8%; in the assay with MCF7 breast, 28.8%. Also, the growth in the assay with HCC-2998 colon is 93.6%; in the assay with KM12 colon, 43%; in the assay with MDA-MB-468 breast it was 15.1%.

Regarding `Cn1nc(C(F)(F)F)cc1-c1cc(Cl)c(COc2ccc(Cl)cc2)c(-c2ccc(Cl)c(C(F)(F)F)c2)c1O`, the growth was -32.4% (active) in the assay on SR leukemia; -39.2% (active) in the assay on RPMI-8226 leukemia; -25.6% (active) in the assay on OVCAR-8 ovarian; -1.15% (active) with OVCAR-5 ovarian; 13.9% with OVCAR-4 ovarian; -14.5% (active) in the assay on SK-OV-3 ovarian. In addition, the growth was 5.06% (active) in the assay on IGROV1 ovarian; -8.73% (active) in the assay with OVCAR-3 ovarian; -34.8% (active) in the assay on NCI/ADR-RES ovarian; -51.6% (active) with BT-549 breast; -34.4% (active) in the assay on MDA-MB-435 melanoma; -14.3% (active) in the assay on MCF7 breast. In addition, the growth in the assay with HCC-2998 colon is -33.1% (active); with KM12 colon it was -19.1% (active); in the assay on MDA-MB-468 breast, -23.9% (active).

With `CC(=O)Nc1cccc(Nc2nc(N[C@H]3CCCc4ccccc43)c3ccccc3n2)c1`, the growth is 81.3% in the assay with SR leukemia; 103% in the assay on RPMI-8226 leukemia; 103% in the assay with OVCAR-8 ovarian; 103% in the assay with OVCAR-5 ovarian; 104% in the assay on OVCAR-4 ovarian; 91.6% in the assay on SK-OV-3 ovarian. Moreover, the growth was 111% with IGROV1 ovarian; 107% with OVCAR-3 ovarian; 100% with NCI/ADR-RES ovarian; 102% in the assay with T-47D breast; 131% with BT-549 breast; 102% in the assay on MDA-MB-435 melanoma. Moreover, the growth with MCF7 breast was 95.6%; with HCT-116 colon it was 108%; with HCC-2998 colon, 117%; in the assay on KM12 colon it was 101%; in the assay on MDA-MB-468 breast, 101%.

For `Nc1nc(-c2ccccc2)c(N=Nc2ccc(Cl)cc2[N+](=O)[O-])s1`, the growth was 99.7% in the assay on SR leukemia; 94.2% with RPMI-8226 leukemia; 91.3% in the assay with OVCAR-8 ovarian; 101% in the assay with OVCAR-5 ovarian; 96.5% with SK-OV-3 ovarian; 80.5% in the assay on IGROV1 ovarian. The growth in the assay with OVCAR-3 ovarian is 108%; in the assay on HS 578T breast, 79.6%; in the assay with NCI/ADR-RES ovarian it was 101%; with T-47D breast it was 61.2%; in the assay with BT-549 breast it was 92.6%; in the assay with MDA-MB-435 melanoma, 105%. Further, the growth in the assay on SW-620 colon was 102%; in the assay on MCF7 breast, 60.3%; with HCT-116 colon, 97.1%; in the assay on HCC-2998 colon it was 102%; with KM12 colon, 102%; in the assay with MDA-MB-468 breast, 89.7%.

`Nc1nc(-c2ccccc2)c(N=Nc2ccc([N+](=O)[O-])cc2Cl)s1`: the growth in the assay on SR leukemia was 136%; with RPMI-8226 leukemia it was 53%; with OVCAR-8 ovarian it was 78.5%; with OVCAR-5 ovarian, 107%; in the assay with SK-OV-3 ovarian, 82%; in the assay on IGROV1 ovarian, 86.3%. Further, the growth with OVCAR-3 ovarian is 74.8%; in the assay on HS 578T breast, 85%; with NCI/ADR-RES ovarian, 89.6%; with T-47D breast it was 40.7%; with BT-549 breast, 82.9%; in the assay with MDA-MB-435 melanoma, 87.1%. The growth with SW-620 colon was 90.3%; in the assay with MCF7 breast, 68.1%; in the assay on HCT-116 colon, 70.1%; with HCC-2998 colon it was 99.9%; with KM12 colon it was 90.4%; with MDA-MB-468 breast, 55.8%.

As for `CC(=O)Nc1cccc(Nc2nc(NCc3ccccc3)c3ccccc3n2)c1`, the growth with SR leukemia is -45.3% (active); in the assay with RPMI-8226 leukemia, -38.3% (active); in the assay with OVCAR-8 ovarian, -73.6% (active); in the assay with OVCAR-5 ovarian, -98.4% (active); in the assay on OVCAR-4 ovarian, -73.2% (active); in the assay on SK-OV-3 ovarian it was -96.2% (active). The growth with IGROV1 ovarian is -94.1% (active); in the assay with OVCAR-3 ovarian it was -79.3% (active); with NCI/ADR-RES ovarian it was -65% (active); in the assay with BT-549 breast, -86.8% (active); in the assay with MDA-MB-435 melanoma, -92.8% (active); in the assay with MCF7 breast it was -77.2% (active). For the same compound, the growth with HCT-116 colon was -74.7% (active); in the assay on HCC-2998 colon, -98.8% (active); with KM12 colon, -66% (active); in the assay with MDA-MB-468 breast, -93.7% (active).

Take `CC1=C(C(=O)OCc2ccccc2)C(c2c(O)cc(O)cc2O)n2c(nc3ccccc32)N1` (centres undefined): the growth with SR leukemia was 18.5%; in the assay on RPMI-8226 leukemia it was 81.9%; in the assay with OVCAR-8 ovarian, 77.9%; in the assay with OVCAR-5 ovarian, 73.6%; in the assay with OVCAR-4 ovarian it was 84%; in the assay on SK-OV-3 ovarian it was 44.4%. Further, the growth in the assay on IGROV1 ovarian is 51%; with OVCAR-3 ovarian, 33.6%; in the assay on NCI/ADR-RES ovarian it was 31%; in the assay with BT-549 breast it was 55%; with MDA-MB-435 melanoma, 1.29% (active); with MCF7 breast, 25%. The growth in the assay on HCT-116 colon was 26.1%; in the assay with HCC-2998 colon, 86.4%; in the assay with KM12 colon, 46.3%; in the assay on MDA-MB-468 breast it was -27.4% (active).

In the case of `CC1=C(C(=O)c2ccccc2)C(c2cccc3ccccc23)n2c(nc3ccccc32)N1` (centres undefined), the growth in the assay with SR leukemia is 43.7%; in the assay with RPMI-8226 leukemia it was 83.9%; in the assay with OVCAR-8 ovarian it was 38.3%; in the assay on OVCAR-5 ovarian, 68.4%; in the assay on OVCAR-4 ovarian, 75.6%; with SK-OV-3 ovarian it was 57.4%. The growth in the assay with IGROV1 ovarian was 86.5%; in the assay with OVCAR-3 ovarian it was 59%; in the assay with NCI/ADR-RES ovarian, 43.3%; in the assay with T-47D breast it was 89.9%; in the assay on BT-549 breast it was 61.1%; in the assay with MDA-MB-435 melanoma, 72.6%. For the same compound, the growth in the assay with MCF7 breast was 38.1%; in the assay on HCT-116 colon, 31.7%; with HCC-2998 colon it was 95.5%; with KM12 colon it was 90.6%; in the assay with MDA-MB-468 breast, -12.7% (active).

These data come from PubChem BioAssay (NCI).
